# Assay results published in PubChem BioAssay (NCATS).
# Results filed as inconclusive are left out. Active and inactive are the calls of the source. Unless noted, calls follow the shape of the full dose curve.
# Experiments:
# [1] = target: Estrogen receptor (Homo sapiens) (UniProt P03372); test: qHTS assay for small molecule antagonists of estrogen receptor alpha signaling (AID 588513; active = well fitted curve in the direction sought with a large enough effect in the signal ratio, with a control signal flat, not every such curve was filed as active; the % refers to the signal ratio; also: % is scaled to controls: 0 for no effect and ±100 for the full control effect)
# Chain of Estrogen receptor (Homo sapiens) (P03372 whole entry, looked up): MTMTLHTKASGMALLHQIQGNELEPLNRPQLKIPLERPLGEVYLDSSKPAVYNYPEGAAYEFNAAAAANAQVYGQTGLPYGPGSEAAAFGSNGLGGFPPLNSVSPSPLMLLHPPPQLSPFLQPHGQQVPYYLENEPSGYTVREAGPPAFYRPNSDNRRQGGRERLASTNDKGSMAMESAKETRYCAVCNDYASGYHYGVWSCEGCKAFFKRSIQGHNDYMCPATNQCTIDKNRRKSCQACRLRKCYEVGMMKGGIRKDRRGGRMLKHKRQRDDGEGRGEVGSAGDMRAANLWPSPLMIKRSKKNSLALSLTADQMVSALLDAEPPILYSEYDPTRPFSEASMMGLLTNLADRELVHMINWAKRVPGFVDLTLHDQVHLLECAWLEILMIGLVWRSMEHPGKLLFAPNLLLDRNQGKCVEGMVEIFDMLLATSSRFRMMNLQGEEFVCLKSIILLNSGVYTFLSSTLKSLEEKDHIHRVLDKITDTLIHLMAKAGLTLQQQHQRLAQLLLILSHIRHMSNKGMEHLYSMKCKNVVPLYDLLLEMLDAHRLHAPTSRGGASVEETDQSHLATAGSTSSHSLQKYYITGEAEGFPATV
# Outline: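 Beta-lactamase reporter, antagonist mode, HEK 293 GripTite cells; 0.5nM E2 stimulus, 18 h, 37 C; CCF4 dye 2 h RT; fluorescence. IC50 and efficacy from Hill fits, normalized to E2 and DMSO.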
# [2] = target: Estrogen receptor (Homo sapiens) (UniProt P03372); test: qHTS assay for small molecule agonists of estrogen receptor alpha signaling (AID 588514);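 also: 0% = vehicle only and 100% = reference agonist; nearly all actives have a fitted effect of over 70% in size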
# Outline: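 Efficacy is expressed against 20 nM 17-beta-estradiol (100%) and DMSO basal (0%); EC50 from Hill equation. Assay: beta-lactamase reporter in ER-alpha-UAS-bla HEK 293 cells, 18 h compound incubation, CCF4 detection.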
# [3] = target: Androgen receptor (Homo sapiens) (UniProt P10275); test: qHTS assay for small molecule agonists of androgen receptor signaling (AID 588515; active = well fitted curve in the direction sought with a large enough effect in the signal ratio, with a control signal flat; the % refers to the signal ratio; also: % is scaled to controls: 0 for no effect and ±100 for the full control effect); details: AR-UAS-bla HEK293, beta-lactamase ratio, agonist 16 h; stronger effect = higher value
# Outline: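 Stimulation of an AR-responsive β-lactamase reporter in GripTite HEK293 cells was measured after 16 h compound exposure at 37 °C, via CCF4 fluorescence after 2 h RT. EC50 from Hill fits, normalized to R1881 at 30 nM.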
# [4] = target: Bile acid receptor (Homo sapiens) (UniProt Q96RI1); test: qHTS assay for small molecule antagonists of farnesoid X receptor signaling (AID 588526); also: % is scaled to controls: 0 for no effect and ±100 for the full control effect
# Chain of Bile acid receptor (Homo sapiens) (Q96RI1 whole entry, looked up): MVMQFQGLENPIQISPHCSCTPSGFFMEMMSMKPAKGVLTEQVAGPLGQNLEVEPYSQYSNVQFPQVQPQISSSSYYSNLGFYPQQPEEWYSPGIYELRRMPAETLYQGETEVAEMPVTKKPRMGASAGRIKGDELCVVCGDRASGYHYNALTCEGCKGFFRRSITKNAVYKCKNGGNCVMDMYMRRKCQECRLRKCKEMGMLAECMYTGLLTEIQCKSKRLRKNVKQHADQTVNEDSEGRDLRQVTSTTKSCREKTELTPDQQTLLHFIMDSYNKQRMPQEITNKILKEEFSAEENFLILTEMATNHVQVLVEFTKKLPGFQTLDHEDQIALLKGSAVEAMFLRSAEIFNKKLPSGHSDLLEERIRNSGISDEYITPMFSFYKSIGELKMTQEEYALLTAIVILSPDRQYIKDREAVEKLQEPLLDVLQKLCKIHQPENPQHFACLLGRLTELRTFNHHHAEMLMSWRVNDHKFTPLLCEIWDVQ
# Outline: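 Concentration-response titrations were fitted to the Hill equation for half-maximal inhibition and maximal response, with data normalised to 50 uM chenodeoxycholic acid and DMSO control wells. Cells: FXR-UAS-bla HEK293T, dialyzed FBS.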
# [5] = target: Bile acid receptor (Homo sapiens) (UniProt Q96RI1); test: qHTS assay for small molecule agonists of farnesoid X receptor signaling (AID 588527); details: HEK293T FXR-UAS-bla, beta-lactamase ratio, 16 h; activation: stronger effect = higher value;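 also: series mostly up to about 77 µM; 0% = vehicle basal and 100% = reference agonist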
# Outline: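 Read-out: beta-lactamase reporter fluorescence with CCF4 substrate in GeneBLAzer FXR-UAS-bla HEK293T cells, after 16 h compound exposure at 37 C. Response scaled between DMSO basal (0%) and chenodeoxycholic acid at 100 uM (100%).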
# [6] = target: Glucocorticoid receptor (Homo sapiens) (UniProt P04150); test: qHTS assay for small molecule agonists of glucocorticoid receptor signaling (AID 588532; active = well fitted curve in the direction sought with a large enough effect in the signal ratio, with a control signal flat; the % refers to the signal ratio;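 also: 100% = dexamethasone at 0.1 µM and 0% = DMSO only wells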); details: HeLa MMTV-bla, beta-lactamase ratio, agonist, 18 h; activation: stronger effect = higher value, percent of dexamethasone control, DMSO zero
# Chain of Glucocorticoid receptor (Homo sapiens) (P04150 whole entry, looked up): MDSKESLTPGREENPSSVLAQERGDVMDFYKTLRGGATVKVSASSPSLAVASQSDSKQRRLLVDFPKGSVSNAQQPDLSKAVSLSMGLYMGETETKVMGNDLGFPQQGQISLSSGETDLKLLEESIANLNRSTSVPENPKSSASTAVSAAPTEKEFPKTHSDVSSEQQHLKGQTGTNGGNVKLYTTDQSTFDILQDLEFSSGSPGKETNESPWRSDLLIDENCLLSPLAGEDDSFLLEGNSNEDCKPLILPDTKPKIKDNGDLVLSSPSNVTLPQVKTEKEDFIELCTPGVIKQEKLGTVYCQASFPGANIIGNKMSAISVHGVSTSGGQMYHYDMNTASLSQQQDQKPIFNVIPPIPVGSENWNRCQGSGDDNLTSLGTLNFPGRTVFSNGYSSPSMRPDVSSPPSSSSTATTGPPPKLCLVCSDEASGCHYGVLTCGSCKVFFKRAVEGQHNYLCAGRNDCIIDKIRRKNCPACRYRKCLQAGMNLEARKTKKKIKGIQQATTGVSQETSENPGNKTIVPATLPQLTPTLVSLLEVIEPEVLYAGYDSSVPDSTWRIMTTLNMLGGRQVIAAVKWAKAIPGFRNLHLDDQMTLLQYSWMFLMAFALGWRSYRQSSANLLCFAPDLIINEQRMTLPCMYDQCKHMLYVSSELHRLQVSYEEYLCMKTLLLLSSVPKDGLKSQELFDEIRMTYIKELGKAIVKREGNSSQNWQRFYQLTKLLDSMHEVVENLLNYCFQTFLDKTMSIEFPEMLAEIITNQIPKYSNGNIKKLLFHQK
# Outline: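 Titration series, up to 92 uM, applied to GRE-bla HeLa cells for 18 h at 37 C. Detection by CCF4 FRET substrate after 2 h at RT.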
# [7] = target: Glucocorticoid receptor (Homo sapiens) (UniProt P04150); test: qHTS assay for small molecule antagonists of glucocorticoid receptor signaling (AID 588533; active = well fitted inhibition curve with a large enough effect in the signal ratio, with a control signal flat, not every such curve was filed as active; the % refers to the signal ratio;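 also: cells stimulated with 2 nM dexamethasone as agonist; % is scaled to controls: 0 for no effect and ±100 for the full control effect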)
# Outline: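 Antagonist-mode qHTS: compound titrations added to GRE-bla HeLa cells, then dexamethasone 2 nM final; 18 h, 37 C. CCF4 FRET fluorescence normalized to dexamethasone and DMSO; IC50 from Hill fit.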
# [8] = target: Peroxisome proliferator-activated receptor delta (Homo sapiens) (UniProt Q03181); test: qHTS assay for small molecule agonists of peroxisome proliferator-activated receptor delta signaling (AID 588534);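 also: 0% = DMSO basal wells and 100% = positive control agonist at 10 µM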
# Chain of Peroxisome proliferator-activated receptor delta (Homo sapiens) (Q03181 whole entry, looked up): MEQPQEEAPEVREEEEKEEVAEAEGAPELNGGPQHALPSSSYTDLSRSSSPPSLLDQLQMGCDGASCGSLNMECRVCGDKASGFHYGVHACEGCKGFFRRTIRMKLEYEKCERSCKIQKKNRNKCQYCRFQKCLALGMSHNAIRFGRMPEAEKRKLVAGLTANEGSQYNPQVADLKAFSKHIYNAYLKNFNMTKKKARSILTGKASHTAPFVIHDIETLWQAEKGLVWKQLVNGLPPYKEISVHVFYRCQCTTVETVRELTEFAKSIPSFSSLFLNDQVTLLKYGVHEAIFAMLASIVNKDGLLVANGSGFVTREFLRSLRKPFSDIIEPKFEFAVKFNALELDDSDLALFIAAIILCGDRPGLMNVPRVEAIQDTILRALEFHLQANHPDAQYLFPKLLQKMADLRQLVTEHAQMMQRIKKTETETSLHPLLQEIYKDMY
# Outline: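 Agonist-mode qHTS; reporter cells, 5 hrs 37 C pre-incubation; compound titration, 18 hrs 37 C; CCF4 dye, 2 hrs RT; fluorescence read. EC50/efficacy via Hill fit.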
# [9] = qHTS assay for small molecule antagonists of peroxisome proliferator-activated receptor delta signaling (AID 588535; active = well fitted inhibition curve with a large enough effect in the signal ratio, with a control signal flat, not every such curve was filed as active; the % refers to the signal ratio;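 as to max response: cells co-treated with a PPAR-delta agonist as stimulator during compound exposure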); details: HEK293T PPARd-UAS-bla, beta-lactamase FRET ratio, 18 h; 460 nm channel
# Outline: (§1)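 Inhibition of PPAR-delta response element-driven beta-lactamase expression is measured in HEK293T cells exposed to a compound titration series for 18 hrs at 37 C. Half-maximal inhibition comes from Hill equation fitting.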
# [10] = target: Peroxisome proliferator-activated receptor delta (Homo sapiens) (UniProt Q03181); test: as above
# Outline: as §1
# [11] = target: Peroxisome proliferator-activated receptor gamma (Homo sapiens) (UniProt P37231); test: qHTS assay for small molecule agonists of peroxisome proliferator-activated receptor gamma signaling (AID 588536; active = well fitted curve in the direction sought with a large enough effect in the signal ratio, with a control signal flat, not every such curve was filed as active; the % refers to the signal ratio;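 also: 0% = DMSO basal wells and 100% = rosiglitazone at 2 µM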)
# Chain of Peroxisome proliferator-activated receptor gamma (Homo sapiens) (P37231 whole entry, looked up): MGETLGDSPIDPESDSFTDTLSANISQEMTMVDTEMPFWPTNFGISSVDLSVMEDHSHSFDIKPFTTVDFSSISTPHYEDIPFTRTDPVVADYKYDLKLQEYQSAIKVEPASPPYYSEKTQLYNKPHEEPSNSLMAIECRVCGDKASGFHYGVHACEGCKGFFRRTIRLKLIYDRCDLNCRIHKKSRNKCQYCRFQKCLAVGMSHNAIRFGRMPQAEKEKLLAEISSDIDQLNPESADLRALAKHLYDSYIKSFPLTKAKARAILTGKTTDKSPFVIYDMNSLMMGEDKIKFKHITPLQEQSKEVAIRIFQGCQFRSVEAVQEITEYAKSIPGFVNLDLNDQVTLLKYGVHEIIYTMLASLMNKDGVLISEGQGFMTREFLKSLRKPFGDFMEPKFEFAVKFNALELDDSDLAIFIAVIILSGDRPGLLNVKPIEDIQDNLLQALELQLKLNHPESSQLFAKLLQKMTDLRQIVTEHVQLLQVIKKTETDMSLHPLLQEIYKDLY
# Outline: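 Beta-lactamase reporter read-out: CCF4 fluorescence (ex 405, em 460/530 nm) after 2 h at RT. HEK293 GeneBLAzer cells were treated for 16 h at 37 C. Hill fits gave EC50 and efficacy versus 2 uM rosiglitazone (100%) and DMSO (0%).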
# [12] = target: Peroxisome proliferator-activated receptor gamma (Homo sapiens) (UniProt P37231); test: qHTS assay for small molecule antagonists of peroxisome proliferator-activated receptor gamma signaling (AID 588537; active = well fitted inhibition curve with a large enough effect in the signal ratio, with a control signal flat, not every such curve was filed as active; the % refers to the signal ratio;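 also: reporter cells co-stimulated with 50 nM rosiglitazone agonist during compound treatment; % of control where 0% means no effect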)
# Outline: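 Compounds are tested as concentration series for inhibition of rosiglitazone-driven (50 nM) reporter expression in GeneBLAzer PPAR-gamma-UAS-bla HEK293 cells. After 16 h at 37 C, CCF4 substrate is added for 2 h at room temperature and blue/green fluorescence is measured.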
# [13] = target: Vitamin D3 receptor (Homo sapiens) (UniProt P11473); test: qHTS assay for small molecule antagonists of vitamin D receptor signaling (AID 588541)
# Chain of Vitamin D3 receptor (Homo sapiens) (P11473 whole entry, looked up): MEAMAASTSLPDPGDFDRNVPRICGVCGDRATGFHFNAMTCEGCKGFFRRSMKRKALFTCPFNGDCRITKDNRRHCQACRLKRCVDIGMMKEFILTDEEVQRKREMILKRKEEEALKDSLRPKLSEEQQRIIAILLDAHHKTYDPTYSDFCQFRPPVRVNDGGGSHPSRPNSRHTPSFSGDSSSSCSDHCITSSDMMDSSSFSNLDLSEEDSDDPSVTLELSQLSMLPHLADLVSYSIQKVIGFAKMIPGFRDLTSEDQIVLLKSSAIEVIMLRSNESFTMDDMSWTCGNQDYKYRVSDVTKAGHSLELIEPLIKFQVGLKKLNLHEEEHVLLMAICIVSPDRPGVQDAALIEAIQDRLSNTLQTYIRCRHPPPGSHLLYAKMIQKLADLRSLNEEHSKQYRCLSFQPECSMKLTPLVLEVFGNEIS
# Outline: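 VDR-UAS-bla HEK293T cells (2000/well, 2% charcoal-stripped FBS) were treated with titrated compounds plus 1-alpha,25-dihydroxyvitamin D3 (50 nM or 3 nM final) for 16 h at 37 C. CCF4 beta-lactamase fluorescence was read; Hill fits gave IC50.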
# [14] = target: Vitamin D3 receptor (Homo sapiens) (UniProt P11473); test: qHTS assay for small molecule agonists of vitamin D receptor signaling (AID 588543);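 also: 0% = DMSO basal and 100% = reference agonist control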
# Outline: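 β-lactamase reporter, VDR-UAS-bla HEK293T, agonist mode. Cells plated 5 h at 37 °C, compound titration 16 h at 37 °C, CCF4 dye 2 h RT, ratio 460/530 nm. Hill fit → EC50, efficacy vs 50 nM 1α,25-(OH)2D3.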
# [15] = qHTS assay for small molecule agonists of retinoid X receptor alpha signaling (AID 588544); details: HEK293T RXRa-UAS-bla, beta-lactamase reporter, 18 h; 530 nm emission;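 as to activation: 0% = DMSO basal wells and 100% = reference agonist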
# [16] = target: Retinoic acid receptor RXR-alpha (Homo sapiens) (UniProt P19793); test: as above
# Chain of Retinoic acid receptor RXR-alpha (Homo sapiens) (P19793 whole entry, looked up): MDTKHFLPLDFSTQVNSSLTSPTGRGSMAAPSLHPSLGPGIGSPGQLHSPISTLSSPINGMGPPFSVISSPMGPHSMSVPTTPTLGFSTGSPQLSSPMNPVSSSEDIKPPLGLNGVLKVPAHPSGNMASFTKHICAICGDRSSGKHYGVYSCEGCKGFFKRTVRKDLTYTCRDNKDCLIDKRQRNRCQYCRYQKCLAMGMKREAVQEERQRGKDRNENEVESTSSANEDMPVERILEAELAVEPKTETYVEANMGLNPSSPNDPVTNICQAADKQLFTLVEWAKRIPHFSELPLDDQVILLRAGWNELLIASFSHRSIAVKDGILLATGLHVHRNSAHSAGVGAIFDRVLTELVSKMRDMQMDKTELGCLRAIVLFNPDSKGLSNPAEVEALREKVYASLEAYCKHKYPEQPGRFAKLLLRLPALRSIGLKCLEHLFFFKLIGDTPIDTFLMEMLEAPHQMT
# [17] = qHTS assay for small molecule antagonists of retinoid X receptor alpha signaling (AID 588546; active = well fitted inhibition curve with a large enough effect in the signal ratio, with a control signal flat, not every such curve was filed as active; the % refers to the signal ratio); details: HEK293T RXRa-UAS-bla, beta-lactamase ratio, antagonist mode; measured here: W530 green channel, cytotoxicity proxy
# Outline: (§2)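 Beta-lactamase reporter inhibition, read as CCF4 fluorescence ratio (ex 405, em 460/530 nm) after 2 h at RT. HEK293T UAS-bla cells, 2500/well, were stimulated with 9-cis-RA at 500 or 100 nM final alongside test compound for 18 h at 37 C.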
# [18] = target: Retinoic acid receptor RXR-alpha (Homo sapiens) (UniProt P19793); test: as above; details: HEK293T RXRa-UAS-bla, beta-lactamase ratio, antagonist mode
# Outline: as §2
# [19] = target: Thyroid hormone receptor beta (Homo sapiens) (UniProt P10828); test: qHTS assay for small molecule antagonists of thyroid hormone receptor beta signaling (AID 588547; active = well fitted inhibition curve with a large enough effect in the signal ratio, with a control signal flat, not every such curve was filed as active; the % refers to the signal ratio); details: TR-UAS-bla HEK293, beta-lactamase ratio, antagonist mode, 18 h
# Chain of Thyroid hormone receptor beta (Homo sapiens) (P10828 whole entry, looked up): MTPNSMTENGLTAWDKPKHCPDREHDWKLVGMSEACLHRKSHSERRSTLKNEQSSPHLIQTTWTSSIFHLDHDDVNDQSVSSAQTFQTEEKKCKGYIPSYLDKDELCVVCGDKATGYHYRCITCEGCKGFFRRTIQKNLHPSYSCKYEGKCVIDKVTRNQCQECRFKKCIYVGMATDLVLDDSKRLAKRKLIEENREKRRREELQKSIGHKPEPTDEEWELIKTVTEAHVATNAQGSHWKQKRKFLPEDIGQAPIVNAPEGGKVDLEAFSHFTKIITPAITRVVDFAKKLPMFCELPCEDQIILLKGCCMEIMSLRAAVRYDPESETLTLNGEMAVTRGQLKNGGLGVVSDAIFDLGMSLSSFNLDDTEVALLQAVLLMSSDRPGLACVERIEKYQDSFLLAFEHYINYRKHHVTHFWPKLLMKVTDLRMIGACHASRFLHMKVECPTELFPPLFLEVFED
# Outline: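 TR-UAS-bla GripTite HEK293 cells in 2% charcoal/dextran FBS medium were preincubated 4 h at 37 C, given compound (0.59 nM to 92 uM) plus 0.4 nM T3 (final) for 18 h, then CCF4 for 2 h at RT; Hill fit gave IC50.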
# [20] = qHTS assay for small molecule activators of the p53 signaling pathway (AID 651743; active = well fitted activation curve with a large enough effect in the signal ratio, not every such curve was filed as active; the % refers to the signal ratio; also: series mostly up to about 92 µM; % of control where 0% means no effect); details: HCT-116 p53RE-bla, beta-lactamase FRET ratio, 16 h; activation: stronger effect = higher value
# Outline: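 Agonist-mode quantitative HTS in HCT-116 cells carrying a p53-response-element beta-lactamase reporter; 16 h compound treatment at 37 C, then FRET substrate loading for 2 h at room temperature and fluorescence read.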
# [21] = qHTS assay for small molecule activators of the nuclear factor-kappa B (NF-kB) signaling pathway (AID 651749; active = well fitted activation curve with a large enough effect in the signal ratio; the % refers to the signal ratio; also: series mostly up to about 77 µM; % of control where 0% means no effect); details: NF-kB-bla ME-180 cells, beta-lactamase FRET ratio, 16 h; activation: stronger effect = higher value
# Outline: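 Human ME-180 cervical cells with an NF-kB-bla construct; compounds added via 23 nL pin transfer, DMSO as vehicle; incubation 16 hr. Reporter activity measured by FRET disruption.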
# [22] = qHTS assay for environmental chemicals that activate the Aryl hydrocarbon Receptor (AhR) signaling pathway (AID 651777; active = well fitted curve in the direction sought with a large enough effect; an effect the other way counts as inactive or inconclusive; also: % of control where 0% means no effect; nearly all actives have a fitted effect of over 15% in size); details: 1A2-DRE human hepatoma cells, luciferase, 24 h; activation: stronger effect = higher value
# Outline: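 Stable CYP1A2 promoter/DRE-luciferase human hepatoma line treated 24 hr; One-Glo luminescence, 30 min RT.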
# [23] = target: Peroxisome proliferator-activated receptor alpha (Homo sapiens) (UniProt Q07869); test: qHTS assay for small molecule agonists of the peroxisome proliferator-activated receptor alpha (PPARalpha) signaling pathway (AID 651778; active = well fitted curve in the direction sought with a large enough effect; an effect the other way counts as inactive or inconclusive; also: % of control where 0% means no effect); details: PathHunter PPARalpha complementation, chemiluminescence, 6 h; max response: stronger effect = higher value
# Chain of Peroxisome proliferator-activated receptor alpha (Homo sapiens) (Q07869 whole entry, looked up): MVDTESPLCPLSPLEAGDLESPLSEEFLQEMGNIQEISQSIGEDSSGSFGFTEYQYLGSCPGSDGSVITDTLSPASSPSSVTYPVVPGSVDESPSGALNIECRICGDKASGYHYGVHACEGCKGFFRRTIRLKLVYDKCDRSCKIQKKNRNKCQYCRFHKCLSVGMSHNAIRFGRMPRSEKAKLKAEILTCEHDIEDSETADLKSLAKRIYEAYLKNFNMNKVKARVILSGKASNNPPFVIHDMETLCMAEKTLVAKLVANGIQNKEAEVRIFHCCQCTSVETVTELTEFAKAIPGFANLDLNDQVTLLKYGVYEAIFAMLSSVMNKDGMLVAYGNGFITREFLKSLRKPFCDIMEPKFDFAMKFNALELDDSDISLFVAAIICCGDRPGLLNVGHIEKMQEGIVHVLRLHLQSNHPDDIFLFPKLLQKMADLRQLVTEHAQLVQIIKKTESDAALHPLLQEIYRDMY
# Outline: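 Cells plated at 2,000/well and held overnight at 37 C, 5% CO2, then compound added by pin tool for 6 hr; after PathHunter detection reagent and 60 min at room temperature, chemiluminescence from enzyme complementation was read.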
# [24] = qHTS assay for small molecule agonists of the antioxidant response element (ARE) signaling pathway measured by Nrf2-dependant transcriptional activity (AID 720636; active = well fitted curve in the direction sought with a large enough effect in the repeat runs; an effect the other way counts as inactive or inconclusive;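 also: HepG2 cells with an ARE-driven luciferase reporter; % of control where 0% means no effect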)
# Outline: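 Reporter gene assay, HepG2 ARE-luc: 16 hr compound, 37 C, 5% CO2; read-out luciferase luminescence.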
# [25] = qHTS assay for small molecule agonists of the antioxidant response element (ARE) signaling pathway measured by Nrf2-dependant transcriptional activity - cell viability counter screen (AID 720653; active = well fitted curve in the direction sought with a large enough effect in the repeat runs; an effect the other way counts as inactive or inconclusive; also: % is scaled to controls: 0 for no effect and ±100 for the full control effect); details: ARE-bla HepG2 viability, CellTiter-Glo ATP luminescence, 16 h; max response: stronger effect = lower value
# Outline: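 ARE-bla HepG2 cells (2,000/well) rested 5 hrs at 37C/5% CO2, then exposed to compounds in DMSO for 16 hrs. Viability was read in the same wells as intracellular ATP by luminescence, 30 min at room temperature after reagent addition.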
# [26] = qHTS assay for cell viability of HEK293 cells (AID 743288; active = well fitted curve in the direction sought with a large enough effect; an effect the other way counts as inactive or inconclusive; also: % is scaled to controls: 0 for no effect and ±100 for the full control effect; nearly all actives have a fitted effect of over 50% in size); details: ATP luminescence (CellTiter-Glo), 18 h; max response: stronger effect = lower value
# Outline: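 ATP luminescence (CellTiter-Glo) reports metabolically competent cell number after parental HEK293 cells, 2,000/well, were treated with DMSO-dissolved compounds for 18 h at 37 C; reagent incubation 30 min, room temperature.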
# [27] = qHTS assay for cell viability of the p53RE-bla HCT-116 cell line (AID 743292; active = well fitted curve in the direction sought with a large enough effect; an effect the other way counts as inactive or inconclusive; also: % is scaled to controls: 0 for no effect and ±100 for the full control effect; nearly all actives have a fitted effect of over 55% in size)
# Outline: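 Readout: CellTiter-Glo luminescence after 30 min RT. Treatment: compounds in DMSO, 16 h, 37 C. Cells: CellSensor p53RE-bla HCT-116, 4,000/well, preincubated 5 h.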
# [28] = target: Nuclear receptor subfamily 1 group I member 2 (Rattus norvegicus) (UniProt Q9R1A7); test: qHTS assay for small molecule activators of the rat pregnane X receptor (rPXR) signaling pathway (AID 651751; call rule not given here; also: 0% is about no effect); details: rPXR reporter cells, luciferase (One-Glo), 24 h
# [29] = qHTS assay for small molecule activators of the human pregnane X receptor (PXR) signaling pathway (AID 720659; call rule not given here; also: 0% is about no effect)
# [30] = target: Androgen receptor (Homo sapiens) (UniProt P10275); test: qHTS assay for small molecule antagonists of androgen receptor signaling (AID 588516; active = well fitted curve in the direction sought with a large enough effect in the signal ratio, with a control signal flat, not every such curve was filed as active; the % refers to the signal ratio; also: % is scaled to controls: 0 for no effect and ±100 for the full control effect)
# Outline: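 HEK293 AR-UAS-bla cells, 10% dialyzed FBS medium; cpd titration + R1881 10 nM final, 16 h 37 C; CCF4 2 h RT; FRET ratio; IC50/efficacy via Hill fit.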
# [31] = target: Thyroid hormone receptor beta (Homo sapiens) (UniProt P10828); test: qHTS assay for small molecule agonists of thyroid hormone receptor beta signaling (AID 588545)
# Outline: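 In this cell-based screen, titrated compounds act on HEK 293 cells held in medium with 2% charcoal/dextran FBS, NEAA and pyruvate for 18 hrs at 37 C. Responses are expressed relative to T3 (10 nM) as 100% and basal DMSO as 0%.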
compound,measurement,setting,value
CCCCN(CC)C(=O)SCCC,Potency,[1],inactive
same,Potency,[2],inactive
same,activation,[3],8.69% (inactive)
same,Potency,[4],inactive
same,activation,[5],3.83% (inactive)
same,activation,[6],4.14% (inactive)
same,Potency,[7],inactive
same,outcome,[8],inactive
same,max response,[9],5.34%
same,Potency,[10],inactive
same,Potency,[11],inactive
same,Potency,[12],inactive
same,Potency,[13],inactive
same,outcome,[14],inactive
same,max response,[15],-10.1%
same,Potency,[16],inactive
same,max response,[17],-6.82%
same,max response,[18],3.02% (inactive)
same,activity change % (negative = inhibition),[19],1.78% (inactive)
same,activation,[20],2.73% (inactive)
same,activation,[21],-0.995% (inactive)
same,activation,[22],0.496% (inactive)
same,max response,[23],0.725% (inactive)
same,Potency,[24],inactive
same,max response,[25],-4.49% (inactive)
same,max response,[26],-1.81% (inactive)
same,Potency,[27],inactive
same,max response,[28],4.32% (inactive)
same,outcome,[29],inactive
CCOP(=O)(NC(C)C)Oc1ccc(S(C)=O)c(C)c1 (configuration not stated),Potency,[1],inactive
same,Potency,[2],inactive
same,Potency,[30],inactive
same,Potency,[4],inactive
same,activation,[5],-0.691% (inactive)
same,activation,[6],-7.67% (inactive)
same,Potency,[7],inactive
same,outcome,[8],inactive
same,max response,[9],-19.9%
same,Potency,[10],inactive
same,Potency,[11],inactive
same,Potency,[13],inactive
same,outcome,[14],inactive
same,max response,[15],0.27%
same,Potency,[16],inactive
same,Potency,[31],inactive
same,max response,[17],-12.4%
same,max response,[18],0.125% (inactive)
same,activity change % (negative = inhibition),[19],7.26% (inactive)
same,activation,[20],-0.147% (inactive)
same,activation,[21],0.567% (inactive)
same,activation,[22],3.87% (inactive)
same,max response,[23],-2.3% (inactive)
same,max response,[25],20.7% (inactive)
same,max response,[26],-0.132% (inactive)
same,Potency,[27],inactive
same,max response,[28],-1.03% (inactive)
same,outcome,[29],inactive
